As a reminder, the AC50 is the concentration giving half of the maximal activity seen.

Results filed as inconclusive are left out. Activity calls are given as the source filed them. Rule for the calls, unless noted: active = hit-call score of the fitted dose curve at least 0.9, where 1 is the maximum; inactive = score below 0.9.

For experiment [1], the target named is Paired box protein Pax-6 (Homo sapiens) (UniProt P26367). Briefly: ATG_Pax6_CIS: Attagene CIS-FACTORIAL HepG2 Assay for human Paired Box 6 (PAX6) (AID 2282956). Particulars: HepG2 CIS-FACTORIAL PAX6 reporter transcription, RNA readout; actives raise or lower the signal. The procedure, abridged: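 Fluorescent RT-PCR products separated by capillary electrophoresis report PAX6-linked promoter mRNA in HepG2 cells 24 h post-dose. Curves fitted bidirectionally, DMSO as negative control.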

Experiment [2] can be described thus: ATG_PXRE_CIS: Attagene CIS-FACTORIAL HepG2 Assay for human Pregnane X Receptor Element (PXRE) (AID 2282957). Particulars: HepG2 Attagene CIS-FACTORIAL PXRE reporter, mRNA; actives raise or lower the signal. The method in brief: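 Reporter transcripts under endogenous PXR-responsive cis-regulation quantified from total RNA of transfected HepG2 cells 24 h post-dosing, via RT-PCR with fluorescent primer extension and capillary electrophoresis. Gain or loss of signal fitted against DMSO baseline.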

The nature of experiment [3]: ATG_PPRE_CIS: Attagene CIS-FACTORIAL HepG2 Assay for human Peroxisome Proliferator-activated Response Element (PPRE) (AID 2282958). As to conditions: HepG2 PPRE cis-element reporter, Attagene transcription factor profiling; actives raise or lower the signal. The procedure, abridged:
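PPRE activity in HepG2: transient cis-reporter transfection, 24 h compound incubation, reporter mRNA by RT-PCR and CE fluorescence; gain/loss fitted against DMSO.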

The nature of experiment [4]: ATG_RORE_CIS: Attagene CIS-FACTORIAL HepG2 Assay for human RAR-related Orphan Receptor Element (RORE) (AID 2282959). As to conditions: HepG2 Attagene cis-factorial RORE reporter, mRNA; actives raise or lower the signal. The method in brief:
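A 24-hour exposure of transfected HepG2 hepatoma cells precedes RNA isolation and reporter RT-PCR. Labeled products are digested with HpaI and resolved by capillary electrophoresis, with gain or loss of signal scored relative to DMSO.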

Experiment [5] is described as follows: ATG_Sox_CIS: Attagene CIS-FACTORIAL HepG2 Assay for human SRY-box transcription factor (SOX) (AID 2282960). As to conditions: HepG2 Attagene cis-factorial SOX reporter, mRNA; actives raise or lower the signal. The procedure, abridged:
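HepG2, cis reporter units, 24 h exposure. Reporter mRNA: RT-PCR → FAM labelling → HpaI → CE fluorescence. Bidirectional fit vs DMSO.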

The target in experiment [6] is Transcription factor Sp1 (Homo sapiens) (UniProt P08047). As to the kind of experiment: ATG_Sp1_CIS: Attagene CIS-FACTORIAL HepG2 Assay for human Specificity Protein 1 (Sp1) (AID 2282961). Particulars: HepG2 Sp1 cis-reporter transcription, actives raise or lower the signal. The method in brief:
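Liver-derived HepG2 cells, cis-element reporter library, 24 h treatment; RNA isolated, cDNA amplified with reporter-specific primers, FAM-labeled fragments sized on capillary analyzer. DMSO baseline, bidirectional curve fit.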

Experiment [7] in a line: ATG_SREBP_CIS: Attagene CIS-FACTORIAL HepG2 Assay for human Sterol Regulatory Element Binding (SREBP) (AID 2282962). Particulars: HepG2 Attagene cis-factorial SREBP reporter, mRNA; actives raise or lower the signal. The procedure, abridged: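 Endogenous factor activity is measured in HepG2 through multiplexed reporter units under cis-element control. Following a 24 h incubation, reporter transcripts are reverse-transcribed, PCR-amplified and sized by capillary electrophoresis; activity is fitted in both directions relative to DMSO.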

Experiment [8] deals with Signal transducer and activator of transcription 3 (Homo sapiens) (UniProt P40763). As to the kind of experiment: ATG_STAT3_CIS: Attagene CIS-FACTORIAL HepG2 Assay for human Signal Transducer and Activator of Transcription 3 (STAT3) (AID 2282963). As to conditions: HepG2, Attagene cis-factorial STAT3 reporter transcription; actives raise or lower the signal. The method in brief:
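Fluorescence intensity of 6-FAM-labelled reporter fragments, separated by capillary electrophoresis after RT-PCR, gave the signal. Cells were HepG2 transfected with cis-element reporter units and treated 24 h; fitting was bidirectional relative to DMSO.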

Experiment [9] can be described thus: ATG_TA_CIS: Attagene CIS-FACTORIAL HepG2 Assay for human TA Basal Promoter (AID 2282964). Particulars: HepG2 Attagene CIS-factorial TA basal promoter reporter; actives raise or lower the signal. The procedure, abridged:
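Background internal-marker endpoint from a 52-component HepG2 cis-reporter panel. Cells treated 24 h; reporter transcripts quantified via RT-PCR and CE fluorescence against DMSO baseline.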

Experiment [10] is described as follows: ATG_TCF_b_cat_CIS: Attagene CIS-FACTORIAL HepG2 Assay for human T-Cell-Factor with beta-catenin (TCF/b-cat) (AID 2282965). As to conditions: HepG2 TCF/beta-catenin cis-reporter transcription, actives raise or lower the signal. The method in brief:
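Cells of the HepG2 line carry transiently transfected reporter units whose promoters respond to endogenous factors. Twenty-four hours post-dosing, reporter mRNA induction is measured by fluorescent RT-PCR and capillary electrophoresis, with DMSO as baseline.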

The nature of experiment [11]: ATG_TAL_CIS: Attagene CIS-FACTORIAL HepG2 Assay for human TAL Basal Promoter (AID 2282966).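 Note: background control endpoint measuring basal TAL promoter reporter mRNA not a specific factor.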 Particulars: HepG2 Attagene cis-factorial TAL promoter reporter; actives raise or lower the signal. The method in brief: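 Background-control endpoint: basal TAL promoter reporter transcripts in transiently transfected HepG2, measured 24 h after dosing. Read-out by RT-PCR with fluorescent primer extension and capillary electrophoresis; gain or loss of signal fitted relative to DMSO.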

The nature of experiment [12]: ATG_TGFb_CIS: Attagene CIS-FACTORIAL HepG2 Assay for human Transforming Growth Factor (TGF) (AID 2282967). As to conditions: HepG2 Attagene CIS TGFb reporter, mRNA transcription; actives raise or lower the signal. The method in brief: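 Liver HepG2 line, cis-factorial reporter panel, 24 h dosing. Quantitation: RT-PCR products labeled with 6-FAM, cut with HpaI, resolved by capillary electrophoresis; DMSO-referenced bidirectional analysis.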

A short description of experiment [13]: ATG_VDRE_CIS: Attagene CIS-FACTORIAL HepG2 Assay for human Vitamin D Receptor Element (VDRE) (AID 2282968). Particulars: HepG2 VDRE cis-reporter transcription, actives raise or lower the signal. The method in brief:
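Compounds were applied for 24 h to HepG2 cells transfected with promoter-regulated reporter units. Total RNA was reverse-transcribed, and reporter amplicons were fluorescently labelled and sized by capillary electrophoresis.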

For experiment [14], the target named is Nuclear receptor subfamily 1 group I member 3 (Homo sapiens) (UniProt Q14994). Briefly: ATG_CAR_TRANS: Attagene TRANS-FACTORIAL HepG2 Assay for human Constitutive Androstane Receptor (CAR) (AID 2282969; active = hit-call score of the fitted dose curve at least 0.9, where 1 is the maximum;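 note: activators raise reporter mRNA above DMSO so AC50 marks induction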). Particulars: HepG2 Attagene TRANS-FACTORIAL CAR reporter. The method in brief: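 Transiently transfected HepG2, multiplex TRANS reporters (CAR-Gal4 chimera driving GAL4-UAS reporter). 24 h dosing. Readout: reporter transcript by RT-PCR + capillary electrophoresis, fluorescence intensity; positive direction vs DMSO.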

Experiment [15] concerns the target X-box-binding protein 1 (Homo sapiens) (UniProt P17861). As to the kind of experiment: ATG_Xbp1_CIS: Attagene CIS-FACTORIAL HepG2 Assay for human X-box Binding Protein 1 (XBP1) (AID 2282972). Particulars: HepG2 XBP1 cis-element reporter, Attagene multiplex; actives raise or lower the signal. The method in brief: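 Multiplexed cis-reporter readout in transfected HepG2 liver cells. Exposure lasted 24 hours. Activity in either direction was fitted against DMSO as negative control and baseline.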

Experiment [16] can be described thus: ATG_GAL4_TRANS: Attagene TRANS-FACTORIAL HepG2 Assay for GAL4 (Internal Marker) (AID 2282976; active = hit-call score of the fitted dose curve at least 0.9, where 1 is the maximum). Particulars: HepG2 Attagene TRANS GAL4 internal marker reporter. The procedure, abridged:
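In transfected human HepG2 liver cells dosed 24 h, GAL4 reporter mRNA serves as a baseline marker. Detection by RT-PCR with fluorescent capillary electrophoresis, activity fitted upward relative to DMSO.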

The target of experiment [17] is Estrogen receptor (Homo sapiens) (UniProt P03372). Briefly: ATG_ERa_TRANS: Attagene TRANS-FACTORIAL HepG2 Assay for human Estrogen Receptor alpha (ERa) (AID 2282970; active = hit-call score of the fitted dose curve at least 0.9, where 1 is the maximum). Particulars: HepG2 Attagene TRANS ERa GAL4 reporter, mRNA. The procedure, abridged: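 Reporter transcripts were measured 24 h after dosing by RT-PCR with fluorescent primer extension and capillary electrophoresis. The system is transiently transfected HepG2 expressing exogenous NR-Gal4 chimeras driving GAL4-UAS reporters; DMSO is the baseline.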

The nature of experiment [18]: ATG_M_19_TRANS: Attagene TRANS-FACTORIAL HepG2 Assay for M19 Transcription Factor (Internal Marker) (AID 2282974; active = hit-call score of the fitted dose curve at least 0.9, where 1 is the maximum). Particulars: HepG2 Attagene TRANS-FACTORIAL M19 internal marker reporter. The method in brief:
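Transfected HepG2 (GAL4-UAS MRTUs), 24 h compound, TriZol RNA, DNase-treated RT, reporter PCR, FAM label, HpaI digest, CE fluorescence; gain vs DMSO.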

The target in experiment [19] is Steroid hormone receptor ERR1 (Homo sapiens) (UniProt P11474). Briefly: ATG_ERRa_TRANS: Attagene TRANS-FACTORIAL HepG2 Assay for human Estrogen-Related Receptor alpha (ERRa) (AID 2282971; active = hit-call score of the fitted dose curve at least 0.9, where 1 is the maximum). Particulars: HepG2 Attagene TRANS reporter, ERRa transactivation. The method in brief:
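Reporter transcripts from ERRa-Gal4 chimera activity measured in transiently transfected human HepG2 cells 24 hours after dosing, using RT-PCR with 6-FAM primer extension, HpaI digestion and capillary electrophoresis; DMSO is baseline.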

Chain of X-box-binding protein 1 (Homo sapiens) (P17861 whole entry, looked up): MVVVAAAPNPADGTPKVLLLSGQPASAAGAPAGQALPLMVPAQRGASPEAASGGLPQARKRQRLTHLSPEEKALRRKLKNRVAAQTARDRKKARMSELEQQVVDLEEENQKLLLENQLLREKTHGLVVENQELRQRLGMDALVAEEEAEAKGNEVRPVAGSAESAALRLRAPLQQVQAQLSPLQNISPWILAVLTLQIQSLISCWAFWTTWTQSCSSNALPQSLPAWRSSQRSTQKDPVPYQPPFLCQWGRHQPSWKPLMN
Chain of Transcription factor Sp1 (Homo sapiens) (P08047 whole entry, looked up, the tested form may be a part): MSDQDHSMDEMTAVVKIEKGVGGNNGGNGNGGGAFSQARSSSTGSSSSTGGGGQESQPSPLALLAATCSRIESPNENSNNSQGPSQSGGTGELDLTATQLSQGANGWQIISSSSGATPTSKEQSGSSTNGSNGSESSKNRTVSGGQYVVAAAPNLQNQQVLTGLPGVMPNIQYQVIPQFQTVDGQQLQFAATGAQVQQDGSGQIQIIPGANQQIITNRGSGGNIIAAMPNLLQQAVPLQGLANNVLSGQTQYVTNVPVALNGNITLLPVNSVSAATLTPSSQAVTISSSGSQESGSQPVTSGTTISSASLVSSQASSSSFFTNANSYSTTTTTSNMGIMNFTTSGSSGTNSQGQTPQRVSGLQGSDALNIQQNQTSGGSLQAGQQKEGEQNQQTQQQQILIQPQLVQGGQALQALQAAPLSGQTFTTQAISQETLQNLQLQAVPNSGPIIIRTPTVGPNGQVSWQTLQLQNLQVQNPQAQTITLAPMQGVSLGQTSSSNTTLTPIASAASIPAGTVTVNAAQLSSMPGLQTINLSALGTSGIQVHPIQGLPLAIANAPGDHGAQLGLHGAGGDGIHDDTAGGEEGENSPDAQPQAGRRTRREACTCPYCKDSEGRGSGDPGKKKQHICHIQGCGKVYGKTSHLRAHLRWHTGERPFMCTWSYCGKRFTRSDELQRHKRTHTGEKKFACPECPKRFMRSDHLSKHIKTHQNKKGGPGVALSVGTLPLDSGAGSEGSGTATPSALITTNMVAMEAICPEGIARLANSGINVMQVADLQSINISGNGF
Chain of Paired box protein Pax-6 (Homo sapiens) (P26367 whole entry, looked up): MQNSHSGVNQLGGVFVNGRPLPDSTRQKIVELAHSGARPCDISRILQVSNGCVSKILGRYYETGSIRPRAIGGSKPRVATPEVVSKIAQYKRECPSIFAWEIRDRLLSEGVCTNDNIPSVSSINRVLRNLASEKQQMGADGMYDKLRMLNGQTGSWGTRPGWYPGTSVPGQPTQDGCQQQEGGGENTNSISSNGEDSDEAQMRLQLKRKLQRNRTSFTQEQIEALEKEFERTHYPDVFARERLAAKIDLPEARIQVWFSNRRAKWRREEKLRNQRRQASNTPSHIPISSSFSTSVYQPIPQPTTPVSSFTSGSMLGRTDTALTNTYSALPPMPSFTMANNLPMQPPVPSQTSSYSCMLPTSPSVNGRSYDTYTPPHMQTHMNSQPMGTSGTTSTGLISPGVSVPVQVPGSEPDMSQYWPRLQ
Chain of Nuclear receptor subfamily 1 group I member 3 (Homo sapiens) (Q14994 whole entry, looked up, the tested form may be a part): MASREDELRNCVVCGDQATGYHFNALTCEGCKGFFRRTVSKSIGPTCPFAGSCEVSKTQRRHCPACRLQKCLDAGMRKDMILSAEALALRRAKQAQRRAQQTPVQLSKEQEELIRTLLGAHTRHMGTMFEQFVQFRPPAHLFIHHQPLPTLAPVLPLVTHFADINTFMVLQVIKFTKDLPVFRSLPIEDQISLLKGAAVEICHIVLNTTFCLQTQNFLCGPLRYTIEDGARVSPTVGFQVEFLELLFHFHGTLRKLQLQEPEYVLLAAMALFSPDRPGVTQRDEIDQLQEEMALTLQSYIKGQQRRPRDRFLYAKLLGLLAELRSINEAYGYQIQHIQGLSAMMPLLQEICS
Chain of Signal transducer and activator of transcription 3 (Homo sapiens) (P40763 whole entry, looked up, the tested form may be a part): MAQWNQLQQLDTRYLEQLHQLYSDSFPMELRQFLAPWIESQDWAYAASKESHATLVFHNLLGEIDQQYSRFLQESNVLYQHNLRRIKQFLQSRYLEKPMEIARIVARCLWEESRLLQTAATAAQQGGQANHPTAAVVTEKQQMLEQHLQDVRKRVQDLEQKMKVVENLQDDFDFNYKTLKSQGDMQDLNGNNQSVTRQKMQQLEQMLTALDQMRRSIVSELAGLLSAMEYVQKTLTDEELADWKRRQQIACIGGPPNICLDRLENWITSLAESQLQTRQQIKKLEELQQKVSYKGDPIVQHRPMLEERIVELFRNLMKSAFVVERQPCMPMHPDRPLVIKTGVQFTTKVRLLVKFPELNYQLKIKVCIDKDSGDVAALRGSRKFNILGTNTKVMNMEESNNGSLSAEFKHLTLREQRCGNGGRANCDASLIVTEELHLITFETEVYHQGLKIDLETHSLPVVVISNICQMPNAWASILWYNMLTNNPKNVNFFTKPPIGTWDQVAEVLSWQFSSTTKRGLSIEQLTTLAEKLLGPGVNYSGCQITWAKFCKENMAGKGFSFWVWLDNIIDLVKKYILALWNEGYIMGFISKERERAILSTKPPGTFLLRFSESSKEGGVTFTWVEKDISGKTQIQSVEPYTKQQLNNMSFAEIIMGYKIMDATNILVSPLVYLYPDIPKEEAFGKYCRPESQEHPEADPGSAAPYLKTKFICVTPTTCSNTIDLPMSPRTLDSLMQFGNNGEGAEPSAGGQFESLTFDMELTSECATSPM
Chain of Estrogen receptor (Homo sapiens) (P03372 whole entry, looked up, the tested form may be a part): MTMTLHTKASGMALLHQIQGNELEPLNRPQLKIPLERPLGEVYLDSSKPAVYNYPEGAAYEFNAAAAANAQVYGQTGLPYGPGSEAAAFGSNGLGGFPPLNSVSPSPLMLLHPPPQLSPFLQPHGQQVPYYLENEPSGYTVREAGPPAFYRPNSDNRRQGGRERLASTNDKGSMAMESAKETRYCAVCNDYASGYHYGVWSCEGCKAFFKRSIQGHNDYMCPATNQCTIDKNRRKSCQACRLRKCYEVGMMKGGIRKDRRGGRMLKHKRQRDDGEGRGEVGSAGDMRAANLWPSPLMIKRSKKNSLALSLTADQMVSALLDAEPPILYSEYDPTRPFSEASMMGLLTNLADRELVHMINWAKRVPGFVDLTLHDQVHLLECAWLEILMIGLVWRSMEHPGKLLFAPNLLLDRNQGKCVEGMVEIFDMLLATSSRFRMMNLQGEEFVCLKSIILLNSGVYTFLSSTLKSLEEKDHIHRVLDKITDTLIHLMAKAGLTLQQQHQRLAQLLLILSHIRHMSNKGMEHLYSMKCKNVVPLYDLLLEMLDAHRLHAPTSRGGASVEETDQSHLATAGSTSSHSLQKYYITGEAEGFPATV
Chain of Steroid hormone receptor ERR1 (Homo sapiens) (P11474 whole entry, looked up, the tested form may be a part): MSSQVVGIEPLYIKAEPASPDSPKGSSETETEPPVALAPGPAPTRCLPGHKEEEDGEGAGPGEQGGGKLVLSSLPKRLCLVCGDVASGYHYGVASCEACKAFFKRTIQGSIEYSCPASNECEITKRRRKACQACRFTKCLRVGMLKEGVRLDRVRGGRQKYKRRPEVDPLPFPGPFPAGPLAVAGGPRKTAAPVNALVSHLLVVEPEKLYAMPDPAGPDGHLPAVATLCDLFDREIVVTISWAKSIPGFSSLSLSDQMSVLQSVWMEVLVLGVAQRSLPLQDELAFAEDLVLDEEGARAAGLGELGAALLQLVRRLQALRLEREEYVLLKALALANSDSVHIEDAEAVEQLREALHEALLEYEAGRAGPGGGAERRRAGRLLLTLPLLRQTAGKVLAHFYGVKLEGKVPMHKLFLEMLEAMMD

As for `OCCCl`, the call in experiment [1], in [2], in experiment [3], in [4], in experiment [5] and in experiment [6] was inactive. The compound was classed as inactive in experiment [7], in experiment [8], in [9], in experiment [10], in experiment [11] and in experiment [12]. Moreover, the result in [13], in [14], in experiment [15] and in experiment [16] was inactive.

For the compound `Cc1ccc([N+](=O)[O-])cc1`, the compound was called inactive in [1], in [2], in experiment [3], in experiment [4], in [5] and in experiment [6]. The result in experiment [7], in [8], in experiment [9], in [10], in experiment [11] and in [12] was inactive. The call in experiment [13], in [14], in experiment [17] and in experiment [15] was inactive.

Regarding `COC(=O)Nc1nc2ccccc2[nH]1`, the compound was classed as inactive in experiment [1], in [2], in experiment [3], in [4], in [5] and in experiment [6]. For the same compound, the outcome in [7], in [8], in [9], in experiment [10], in experiment [11] and in experiment [12] was inactive. For the same compound, the compound was called inactive in experiment [13], in experiment [14], in experiment [15] and in experiment [18].

For `O=[N+]([O-])c1ccc(Oc2ccc(Cl)cc2Cl)cc1`, the AC50 in experiment [1] is 31.9 µM (active); in [2], 25.8 µM (active); in experiment [4] it was 27.5 µM (active); in experiment [9] it was 39.7 µM (active); in experiment [12], 100 µM (active); in [13], 27.3 µM (active). Also, the compound was classed as inactive in [3], in experiment [5], in experiment [6], in experiment [7], in experiment [8] and in experiment [10]. Besides, the call in experiment [11], in [14], in experiment [19], in [15], in experiment [18] and in experiment [16] was inactive.

Consider `Nc1ccc(Cc2ccc(N)cc2)cc1`, for which the result in [1], in [2], in [3], in experiment [4], in [5] and in experiment [6] was inactive. Also, the compound was called inactive in [7], in experiment [8], in experiment [9], in experiment [10], in experiment [11] and in experiment [12]. The result in experiment [13], in experiment [14], in experiment [15] and in experiment [18] was inactive.

Take `CC(C)(OOC(C)(C)c1ccccc1)c1ccccc1`: the result in [1], in [3], in [4], in experiment [5], in [9] and in experiment [10] was inactive. Further, the outcome in experiment [12] and in experiment [14] was inactive. For the same compound, the AC50 is 25 µM (active) in [2]; 45.4 µM (active) in [6]; 62.9 µM (active) in [7]; 100 µM (active) in experiment [8]; 142 µM (active) in experiment [11]; 26.2 µM (active) in experiment [13]. Besides, the AC50 in [15] was 62.5 µM (active).

Regarding `c1ccc2c(c1)-c1cccc3cccc-2c13`, the outcome in experiment [1], in experiment [3], in experiment [4], in experiment [5], in experiment [6] and in experiment [7] was inactive. In addition, the result in experiment [8], in experiment [9], in [10], in experiment [11], in experiment [12] and in [13] was inactive. In addition, the call in [14], in experiment [15] and in [16] was inactive. Besides, in experiment [2], the AC50 was 26 µM (active).

The values are drawn from PubChem BioAssay (EPA / NIEHS).
